Results taken from PubChem BioAssay.
Activity calls are given as the source filed them. Unless noted, no rule for the calls is given here.

Experiments:
[1] = test system: XIP peptide (Xip251-270) binding; assay: small-molecule binders of XIP peptide, primary screen, biochemical, small-molecule microarray, fluorescence 635/667 nm, 0.1 µg/mL protein (AID 1182); details: fluorescent protein binding, 635 nm, higher = more signal, called active from +8 up or from −8 down
XIP peptide (Xip251-270) = assay: small-molecule binders of XIP peptide, primary screen, biochemical, small-molecule microarray, fluorescence 635/667 nm, 0.5 µg/mL protein (AID 1183); details: small-molecule microarray binding, fluorescence 635 nm; higher = more signal
[2] = Plasmodium falciparum growth inhibition, primary screen, strain 3D7, DAPI fluorescence, 100 nL (AID 1184);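 also: parasites grown inside human red blood cells in medium with human serum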; details: P. falciparum 3D7 growth, 3 d, higher = more signal
[3] = biological target: Homeobox protein Hox-A13 (Mus musculus) (UniProt Q62424); assay: inhibitors of HoxA13-DNA binding, primary screen, biochemical, fluorescence polarization, labeled oligonucleotide (AID 1185); details: 15 min, higher = more signal, called active from +8 up or from −8 down
[4] = inhibitors of hydroxyurea-induced Chk1 phosphorylation, primary screen, imaging, HeLa, phospho-Chk1 antibody, percent positive cells (AID 1186); details: hydroxyurea-induced phospho-Chk1 immunofluorescence imaging, higher = more signal
[5] = inhibitors of hydroxyurea-induced Chk1 phosphorylation, primary screen, imaging, HeLa, phospho-Chk1 nuclear intensity (AID 1187); details: hydroxyurea-induced phospho-Chk1 immunofluorescence imaging, higher = more signal

Chain of Homeobox protein Hox-A13 (Mus musculus) (Q62424 whole entry, looked up): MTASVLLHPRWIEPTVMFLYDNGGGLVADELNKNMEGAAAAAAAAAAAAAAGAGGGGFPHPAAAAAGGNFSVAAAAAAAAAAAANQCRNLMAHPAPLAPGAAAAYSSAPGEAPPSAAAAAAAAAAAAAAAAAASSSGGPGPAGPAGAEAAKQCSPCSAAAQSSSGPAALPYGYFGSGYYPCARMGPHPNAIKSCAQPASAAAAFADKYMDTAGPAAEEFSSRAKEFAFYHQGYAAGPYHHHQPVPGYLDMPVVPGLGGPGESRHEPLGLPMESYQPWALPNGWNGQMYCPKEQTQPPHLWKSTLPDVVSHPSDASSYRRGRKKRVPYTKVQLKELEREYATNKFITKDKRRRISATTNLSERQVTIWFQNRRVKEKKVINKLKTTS

Row | SMILES | composite z-score [1] | composite z-score (XIP peptide (Xip251-270)) | z-score [2] | z-score [3] | z-score [4] | z-score [5]
1 | CCCNC(=O)[C@@]1(c2ccc([N+](=O)[O-])cc2)CC(=O)N(C(C)C)[C@@H]1c1ccc(CO)cc1 | 3.93 (inactive) | 0.228 | -0.379 | -2.6 (inactive) | -0.102 (inactive) | -0.105 (inactive)
2 | CN1C(=O)C2C(C1=O)C1C=C(CCCO)C2C(C2CC2)N1Cc1cccc(OC(F)(F)F)c1 (configuration not stated) | 0.0292 (inactive) | 0.9 | -1.06 | -7.06 (inactive) | 0.0426 (inactive) | -0.0667 (inactive)
3 | CCCN1C(=O)[C@]2(CCC(=O)OC(C)(C)C)N=C(c3ccc(OCCCO)cc3)O[C@@H]2c2ccccc21 | 0.55 (inactive) | 0.601 | -2.33 | -3.37 (inactive) | -0.292 (inactive) | -0.312 (inactive)
4 | C=C(COC)/C(=C/C[C@H](OC(C)=O)c1ccccc1OCCO)c1cc(C(=O)OC)ccc1OC | 0.117 (inactive) | 0.788 | -2.75 | -4.27 (inactive) | -1.15 (inactive) | -1.14 (inactive)
5 | C[N+](C)(C)CCCCNC(=O)[C@H]1C[C@H]2C(=O)N[C@@H](Cc3ccccc3)C(=O)N2[C@H]1c1cccc(OCCO)c1 | 0.875 (inactive) | 0.696 | -0.352 | -3.44 (inactive) | 0.88 (inactive) | 0.461 (inactive)
6 | C=CCC(OC(C)=O)[C@@H]1[C@@H](N(Cc2ccc(-c3ccccc3)cc2)C(=O)c2cccc3ccccc23)c2cc(OCCCO)ccc2N1C(=O)Cc1ccc(OC)cc1 (some centres not stated) | 0.15 (inactive) | -0.686 | -1.38 | -1.88 (inactive) | -0.066 (inactive) | 0.0017 (inactive)
7 | COc1ccc(C(O)C2C=CC3C(=O)N(c4ccccc4)C(=O)C3N2Nc2ccc(C#N)cc2)cc1OCc1ccccc1 (configuration not stated) | 0.496 (inactive) | 0.556 | -0.474 | 0.712 (inactive) | -0.405 (inactive) | -0.669 (inactive)
8 | CCOC(=O)C[C@H]1[C@H](OC(=O)c2ccccc2-c2ccccc2)[C@@H](NC(=O)C2CCCCC2)c2cc(OCCCO)ccc2N1C(=O)c1ccc2ccccc2n1 | 0.181 (inactive) | 0.727 | 0.433 | -3.33 (inactive) | 0.0664 (inactive) | -0.108 (inactive)
9 | [N-]=[N+]=Nc1ccccc1[C@@H]1OC(c2ccc(OCCCO)cc2)=N[C@]1(Cc1ccccc1)C(=O)NCCN1CCOCC1 | 0.764 (inactive) | 0.441 | -2.65 | -3.81 (inactive) | -0.437 (inactive) | -0.456 (inactive)
10 | CCOC(=O)C[C@H]1[C@H](OC(=O)c2ccccc2-c2ccccc2)[C@@H](NC(=O)c2ccc3ccccc3c2)c2cc(OCCCO)ccc2N1C(=O)Cc1ccc(OC)cc1 | 0.882 (inactive) | -0.47 | 0.0063 | -2.79 (inactive) | -0.242 (inactive) | -0.189 (inactive)
11 | COc1ccc([Si](C)(C)[C@H]2[C@H](CCO)O[C@@]3(C(=O)N(Cc4cccc(N5C(=O)c6ccccc6Oc6ccccc65)c4)c4ccccc43)[C@@H]2C)cc1 | 0.505 (inactive) | 0.571 | -2.82 | -0.884 (inactive) | -0.432 (inactive) | -0.702 (inactive)
12 | CCOc1cc(C(O)C2C=CC3C(=O)N(c4ccccc4)C(=O)C3N2Nc2ccccc2F)ccc1O (configuration not stated) | 1.11 (inactive) | -0.213 | -0.0969 | -3.71 (inactive) | -0.379 (inactive) | -0.304 (inactive)
13 | O=C1c2ccccc2[C@@]2(Cc3ccccc3N(Cc3ccccc3)C2=O)[C@H](c2ccc(CO)cc2)N1Cc1ccccc1Cl | 0.0408 (inactive) | 0.311 | 0.689 | -0.299 (inactive) | -0.0672 (inactive) | 0 (inactive)
14 | Cc1ccc(N2C(=O)c3ccccc3[C@](C)(C(=O)NCCCN(C)C)[C@@H]2c2ccc(CO)cc2)nc1 | 0.0854 (inactive) | -0.495 | 0.165 | -2.55 (inactive) | -0.229 (inactive) | -0.321 (inactive)
15 | COC(=O)[C@@]1(Cc2ccccc2)[C@H]2c3cc(C(=O)N(C)C)n(CCSC(=N)N)c3C[C@H]2CN1C(=O)c1ccccc1 | -0.667 (inactive) | 0.903 | -0.118 | -3.8 (inactive) | 0.835 (inactive) | 0.849 (inactive)
16 | COC(=O)C(CC#Cc1ccc2c(c1)[C@]1(C(=O)N2)[C@H](C(=O)N2CCc3cc(OC)c(OC)cc3C2)[C@H]2C(=O)O[C@H](c3ccccc3)[C@H](c3ccccc3)N2[C@@H]1c1ccccc1OCCO)C(=O)OC | 0.254 (inactive) | 0.796 | -2.23 | 2.81 (inactive) | -0.0915 (inactive) | 0.0536 (inactive)
17 | CCOC(=O)C[C@H]1[C@H](OC(=O)Cc2ccc3c(c2)OCO3)[C@@H](NC(=O)c2ccc3ccccc3n2)c2cc(OCCCO)ccc2N1C(=O)Cc1ccc(OC)cc1 | 0.322 (inactive) | 0.401 | -2.57 | -1.86 (inactive) | -0.192 (inactive) | 0.225 (inactive)
